PubChem BioAssay (NCI)
This is part of a sample that, as a whole, favours compounds with a hit. Of some 79,000 tested, about 15% had one in any assay. Active and inactive are the calls of the source. Rule as the data show it: active = growth inhibition above about 70%; inactive = the rest.

Assay: NCI Yeast Anticancer Drug Screen. Data for the wt1 strain (AID 149);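 also: 0% = growth of vehicle-treated wt1 cultures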
Details: S. cerevisiae wt1 strain (SPY 50644) growth inhibition; at 1.2 µM; hits give high values
Summary of the method: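 Measured: growth of wt1 yeast under compound versus vehicle treatment, reported as inhibition.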

Row | SMILES | growth inhibition
1 | CCOP(=O)(OCC)C(Cc1ccccc1)N=C(c1ccccc1)c1ccccc1 (stereo not drawn) | -18% (inactive)
2 | CCc1ncnc2cc(OCC3CO3)c(OC)cc12 (stereo not drawn) | -9% (inactive)
3 | CCOC(=O)[C@H]1Nc2ccccc2C2c3ccccc3CC21 (stereo partly drawn) | -9% (inactive)
4 | O=CNc1ccc2c(c1)C(=O)c1ccccc1-2 | -2% (inactive)
5 | CCOc1ccc2c(c1)c(CC(=O)O)cn2C | -4% (inactive)
6 | OC1CSCCCSCCSCCCSC1 | -12% (inactive)
7 | N#Cc1c(N)[nH]c2ccc(Sc3ccccc3)cc12 | 1% (inactive)
8 | Cc1ccc(-c2ccc(Nc3c4ccccc4nc4ccccc34)cc2)cn1 | 30% (inactive)
9 | c1ccc2c(c1)NC(NC1Nc3ccccc3N1)N2 | 0% (inactive)
10 | OC(COc1cccc2ccccc12)CN1CCOCC1 (stereo not drawn) | 13% (inactive)
11 | CCC/C(Cl)=N\OC(=O)Nc1ccc(Br)cc1 | 13% (inactive)
12 | COc1ccc(/C=C2\SC(=S)N(/C=C/c3nc4ccccc4[nH]c3=O)C2=O)cc1OC | 3% (inactive)
13 | O=C(NNc1ccnc2cc(Cl)ccc12)/C(=C\c1ccccc1Cl)NC(=O)c1ccccc1 | -80% (inactive)
14 | CSC1=NNC(SC)=NN1 | -7% (inactive)
15 | Cc1c(C2=C(Br)C(=O)N(C)C2=O)c(=O)n(C)c(=O)n1C | 4% (inactive)
16 | NCCNc1ccc(NCCN)c2c1C(=O)c1c(O)ccc(O)c1C2=O | 0% (inactive)
17 | Cn1c(=O)c(-c2ccccc2)c(N=[N+]=[N-])c2ccccc21 | -38% (inactive)
18 | CCCCCCCCCCCCCCCCCCOCC(O)COP(=O)(O)OCC1OC(n2cc(F)c(=O)[nH]c2=O)CC1O (stereo not drawn) | 17% (inactive)
19 | CCS(=O)(=O)c1ccc(/C=C/C=N/NC(=S)NCC(C)C)cc1 | 0% (inactive)
20 | CCC(=O)Oc1c(Cl)cc(Cl)c2ccccc12 | -4% (inactive)

Row | SMILES | growth inhibition
21 | COc1cc2c3c(cccc3c1)C(=O)N(CCN(C)C)C2=O | -6% (inactive)
22 | CN(C)c1ccc(C(C#N)=C(C#N)C#N)cc1 | -6% (inactive)
23 | O=C(CCCN1CCC2(CC1)CC(=O)N(N1CCCCCC1)C2=O)c1ccc(F)cc1 | 11% (inactive)
24 | O=C1C2C(C(=O)N1c1ccc(OCc3ccccc3)cc1)C1c3ccccc3C2C2CCCCN21 (stereo not drawn) | -6% (inactive)
25 | CCN(CC)CCC(=O)c1ccc(Oc2ccc(F)cc2)cc1 | -11% (inactive)
26 | O=Nc1c(NO)ccc2nn(-c3ccccc3)nc12 | 12% (inactive)
27 | CC(=O)SCCC[Si](C)(C)CCCSC(C)=O | -3% (inactive)
28 | O=C(O)C1CCCCC1c1c2ccc(=O)c(O)c-2oc2c(O)c(O)ccc12 (stereo not drawn) | -17% (inactive)
29 | Cc1ccc(NN(NC(=O)OC(C)C)C(=O)OC(C)C)cc1 | 2% (inactive)
30 | O=C1c2ccccc2C(=O)c2cc(CBr)ccc21 | 0% (inactive)
31 | Cc1c(C(Cc2ccccc2N(C)C(=O)/C=C\C(=O)O)c2c[nH]c3ccccc23)c2ccccc2n1C (stereo not drawn) | -3% (inactive)
32 | CC(C)/C(Cl)=N\OC(=O)Nc1ccc(F)cc1 | 2% (inactive)
33 | O=C1OC(=O)C2CCCC3CCCC1C32 (stereo not drawn) | 7% (inactive)
34 | CCOC(=O)C(NC(=O)c1ccccc1)(N1CCN(c2cc3c(cc2F)c(=O)c(C(=O)O)cn3C2CC2)CC1)C(F)(F)F (stereo not drawn) | -2% (inactive)
35 | COc1ccc(NC(=S)N/N=C(\c2ccccc2)c2ccccn2)cc1 | -4% (inactive)
36 | C=CCC1=C(C)C(OC(=O)/C=C/c2ccccc2)CC1=O (stereo not drawn) | -2% (inactive)
37 | NNc1c(F)c(F)cc(F)c1F | -28% (inactive)
38 | COP(=O)(OC)/C(=C\C1=CN(C(c2ccccc2)(c2ccccc2)c2ccccc2)CN1)NC=O | 12% (inactive)
39 | COC(=O)c1cc(-c2ccc(C)cc2)[nH]c(=O)c1C#N | -2% (inactive)

Same assay, conditions: S. cerevisiae wt1 strain (SPY 50644) growth inhibition; at 3.7 µM; hits give high values

Row | SMILES | growth inhibition
40 | CCOP(=O)(OCC)C(Cc1ccccc1)N=C(c1ccccc1)c1ccccc1 (stereo not drawn) | -28% (inactive)
41 | CCc1ncnc2cc(OCC3CO3)c(OC)cc12 (stereo not drawn) | 8% (inactive)
42 | CCOC(=O)[C@H]1Nc2ccccc2C2c3ccccc3CC21 (stereo partly drawn) | -2% (inactive)
43 | O=CNc1ccc2c(c1)C(=O)c1ccccc1-2 | -1% (inactive)
44 | CCOc1ccc2c(c1)c(CC(=O)O)cn2C | -3% (inactive)
45 | OC1CSCCCSCCSCCCSC1 | -16% (inactive)
46 | N#Cc1c(N)[nH]c2ccc(Sc3ccccc3)cc12 | 5% (inactive)
47 | Cc1ccc(-c2ccc(Nc3c4ccccc4nc4ccccc34)cc2)cn1 | 20% (inactive)
48 | c1ccc2c(c1)NC(NC1Nc3ccccc3N1)N2 | 5% (inactive)
49 | OC(COc1cccc2ccccc12)CN1CCOCC1 (stereo not drawn) | 23% (inactive)
50 | CCC/C(Cl)=N\OC(=O)Nc1ccc(Br)cc1 | 14% (inactive)
51 | COc1ccc(/C=C2\SC(=S)N(/C=C/c3nc4ccccc4[nH]c3=O)C2=O)cc1OC | 5% (inactive)
52 | O=C(NNc1ccnc2cc(Cl)ccc12)/C(=C\c1ccccc1Cl)NC(=O)c1ccccc1 | -1% (inactive)
53 | CSC1=NNC(SC)=NN1 | -9% (inactive)
54 | Cc1c(C2=C(Br)C(=O)N(C)C2=O)c(=O)n(C)c(=O)n1C | 13% (inactive)
55 | NCCNc1ccc(NCCN)c2c1C(=O)c1c(O)ccc(O)c1C2=O | 9% (inactive)
56 | Cn1c(=O)c(-c2ccccc2)c(N=[N+]=[N-])c2ccccc21 | -26% (inactive)
57 | CCCCCCCCCCCCCCCCCCOCC(O)COP(=O)(O)OCC1OC(n2cc(F)c(=O)[nH]c2=O)CC1O (stereo not drawn) | 4% (inactive)
58 | CCS(=O)(=O)c1ccc(/C=C/C=N/NC(=S)NCC(C)C)cc1 | -3% (inactive)
59 | CCC(=O)Oc1c(Cl)cc(Cl)c2ccccc12 | -4% (inactive)

Row | SMILES | growth inhibition
60 | COc1cc2c3c(cccc3c1)C(=O)N(CCN(C)C)C2=O | -11% (inactive)
61 | CN(C)c1ccc(C(C#N)=C(C#N)C#N)cc1 | -5% (inactive)
62 | O=C(CCCN1CCC2(CC1)CC(=O)N(N1CCCCCC1)C2=O)c1ccc(F)cc1 | 24% (inactive)
63 | O=C1C2C(C(=O)N1c1ccc(OCc3ccccc3)cc1)C1c3ccccc3C2C2CCCCN21 (stereo not drawn) | -7% (inactive)
64 | CCN(CC)CCC(=O)c1ccc(Oc2ccc(F)cc2)cc1 | 23% (inactive)
65 | O=Nc1c(NO)ccc2nn(-c3ccccc3)nc12 | 27% (inactive)
66 | CC(=O)SCCC[Si](C)(C)CCCSC(C)=O | -5% (inactive)
67 | O=C(O)C1CCCCC1c1c2ccc(=O)c(O)c-2oc2c(O)c(O)ccc12 (stereo not drawn) | -11% (inactive)
68 | Cc1ccc(NN(NC(=O)OC(C)C)C(=O)OC(C)C)cc1 | 7% (inactive)
69 | O=C1c2ccccc2C(=O)c2cc(CBr)ccc21 | 0% (inactive)
70 | Cc1c(C(Cc2ccccc2N(C)C(=O)/C=C\C(=O)O)c2c[nH]c3ccccc23)c2ccccc2n1C (stereo not drawn) | -6% (inactive)
71 | CC(C)/C(Cl)=N\OC(=O)Nc1ccc(F)cc1 | -1% (inactive)
72 | O=C1OC(=O)C2CCCC3CCCC1C32 (stereo not drawn) | 51% (inactive)
73 | CCOC(=O)C(NC(=O)c1ccccc1)(N1CCN(c2cc3c(cc2F)c(=O)c(C(=O)O)cn3C2CC2)CC1)C(F)(F)F (stereo not drawn) | -1% (inactive)
74 | COc1ccc(NC(=S)N/N=C(\c2ccccc2)c2ccccn2)cc1 | -3% (inactive)
75 | C=CCC1=C(C)C(OC(=O)/C=C/c2ccccc2)CC1=O (stereo not drawn) | -5% (inactive)
76 | NNc1c(F)c(F)cc(F)c1F | -27% (inactive)
77 | COP(=O)(OC)/C(=C\C1=CN(C(c2ccccc2)(c2ccccc2)c2ccccc2)CN1)NC=O | 3% (inactive)
78 | COC(=O)c1cc(-c2ccc(C)cc2)[nH]c(=O)c1C#N | -1% (inactive)
